# Screens deposited in PubChem BioAssay by several laboratories.
# NCOA3 inh: inhibits human SRC3 coactivator | HEK293 GAL4-SRC3 luciferase reporter, luminescence | inhibition, % at 3.6 µM | Q9Y6Q9 | actives 0.17% (n = 360,000);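 active = inhibition above a per-campaign cutoff, the mean of all compounds plus 3 SD, cut at about 60% in these data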;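 also: 0% = DMSO-treated cells and 100% = gossypol-treated cells at 36 µM; higher means less SRC3-driven luciferase light from the GAL4 reporter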
# NCOA2 inhibitor: human SRC2 (NCOA2) inhibition | Q15596 | HEK293 GAL4-SRC2 luciferase reporter, luminescence | inhibition, % at 9 µM | actives 0.17% (n = 370,000) | AID 651957;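 active = inhibition above the mean inhibition of all tested compounds plus 3 SD, set per campaign, cut at about 52% in these data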;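 also: 0% = DMSO treated cells and 100% = cells given Gossypol at 36 µM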
# NR5A2 inv ag: suppresses constitutive activity of human LRH-1; O00482; HEK293T StAR-luciferase reporter, LRH-1 transfected, 24 h; inhibition, % at 3.6 µM; actives 0.13% (n = 360,000); AID 602396;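 active = inhibition above the mean inhibition of all tested compounds plus 3 SD, cut at about 73% in these data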;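 also: 0% = DMSO wells and 100% = reporter-only cells lacking LRH-1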
# Target sequence (O00482 whole entry, looked up): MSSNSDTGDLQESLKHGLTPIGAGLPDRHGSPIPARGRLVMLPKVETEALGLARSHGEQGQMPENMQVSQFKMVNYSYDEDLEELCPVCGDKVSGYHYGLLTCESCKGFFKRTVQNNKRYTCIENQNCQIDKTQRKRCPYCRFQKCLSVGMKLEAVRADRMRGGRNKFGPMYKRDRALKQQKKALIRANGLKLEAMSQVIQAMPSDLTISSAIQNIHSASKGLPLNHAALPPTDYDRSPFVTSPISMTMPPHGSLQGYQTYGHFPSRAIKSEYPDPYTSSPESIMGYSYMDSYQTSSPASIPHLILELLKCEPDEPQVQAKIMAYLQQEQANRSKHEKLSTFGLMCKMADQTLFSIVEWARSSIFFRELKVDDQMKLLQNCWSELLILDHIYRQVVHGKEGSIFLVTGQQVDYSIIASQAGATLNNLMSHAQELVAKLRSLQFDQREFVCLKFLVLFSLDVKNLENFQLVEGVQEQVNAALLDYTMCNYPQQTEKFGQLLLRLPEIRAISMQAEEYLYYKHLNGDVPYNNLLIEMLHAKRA
# NCOA1 inh: inhibits human SRC1 coactivator; Q15788; HEK293 GAL4-SRC1 luciferase reporter, luminescence; inhibition, % at 3.6 µM; actives 0.12% (n = 360,000); AID 588354;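 active = inhibition above the campaign mean plus 3 SD, with each screening campaign given its own cutoff, cut at about 60% in these data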;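 also: 0% = DMSO treated cells and 100% = gossypol at 36 µM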
# NR2F2 inh: blocks human COUP-TFII nuclear receptor. P24468. HEK293T NGFI-A luciferase reporter, luminescence. inhibition, % at 8.6 µM. actives 0.7% (n = 370,000). AID 686940;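 active = inhibition above a per-plate cutoff, mean inhibition of test wells between control levels plus 3 SD, cut at about 38% in these data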;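 also: cells cotransfected with COUP-TFII expression vector driving the NGFI-A reporter; 0% = median of COUP-TF2 test wells and 100% = reporter-only cells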
# Efflux pump inh: antifungal efflux pump inhibition, Nile Red retention; inhibition, % at 10 µM; S. cerevisiae Candida pump triplex; actives 0.44% (n = 330,000);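 active = plate passing quality check with inhibition over a set limit, or well fluorescence over plate mean plus 4 SD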;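 also: Nile Red retained in pooled yeast measured as flow cytometry median fluorescence; 0% = buffer negative control and 100% = Enniatin B positive control; higher means more Nile Red kept so more efflux inhibition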
# Cmpd fluor yeast: counter-screen for efflux pump inhibitors: compound fluorescence; shares compounds with Efflux pump inh; S. cerevisiae AD/pABC3, flow cytometry; fluorescence ratio to DMSO, % at 10 µM; actives 4% (n = 1,700); AID 588517;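 active = fluorescence ratio to DMSO above its plate's cutoff, the plate mean ratio plus 5 SD, cut at about 210% in these data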;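 also: unstained yeast with no Nile Red so the signal is compound autofluorescence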
# Mdr1 pump inh: blocks the Candida albicans Mdr1 efflux pump in yeast; shares compounds with Efflux pump inh; inhibition, % at 10 µM; actives 1% (n = 1,700); S. cerevisiae AD/CaMDR1, Nile Red efflux, flow cytometry; in the data active = inhibition above about 26%;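 also: 0% = DMSO vehicle and 100% = reference inhibitor; higher means more Nile Red retained so more efflux inhibition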
# Cdr2 pump inh: Candida Cdr2 efflux pump inhibition. Nile Red retention ratio vs DMSO, % at 10 µM. S. cerevisiae AD/CaCDR2, Nile Red retention, flow cytometry. shares compounds with Efflux pump inh. AID 588520. actives 4% (n = 1,700); in the data active = Nile Red retention ratio vs DMSO above about 190%;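 also: higher ratio means more blocking of Cdr2 efflux of the dye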
# CaCdr1 efflux inh: blocks the Candida albicans Cdr1 efflux pump in yeast | shares compounds with Efflux pump inh | S. cerevisiae AD/CaCDR1, Nile Red efflux, flow cytometry | inhibition, % at 10 µM | actives 1% (n = 1,700) | AID 588522;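 active = inhibition above the screen-wide mean plus twice its standard deviation, cut at about 32% in these data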
# Numbers without * were called inactive; . = no result shown. Sampled rows, rich in hits. Any-hit rate of the full collection: about 1.2%.
SMILES,NCOA3 inh,NCOA2 inhibitor,NR5A2 inv ag,NCOA1 inh,NR2F2 inh,Efflux pump inh,Cmpd fluor yeast,Mdr1 pump inh,Cdr2 pump inh,CaCdr1 efflux inh
c1ccc(CCNc2ncnc3sccc23)nc1,-25,-21,-43,-2,10,0,.,.,.,.
Cc1ccc(-n2nc3c(=O)n(CC(=O)NCc4cccs4)nc(C)c3c2C)cc1,-5,-4,-3,-1,-11,0,99,0,105,0
Cc1ccc(C)c(Cn2nnc3c(=O)[nH]c(C4CCN(S(=O)(=O)c5ccc(S(=O)(=O)N(C)C)cc5)CC4)nc32)c1,-9,-18,-10,11,-8,0,93,0,116,0
O=C1/C(=C\c2cc([N+](=O)[O-])ccc2O)SC(=S)N1Cc1ccc(Cl)cc1,13,-13,-5,6,-4,0.7*,507*,1,232*,1
O=C(c1ccc(Cl)cc1)N1CCN(c2ccnc3cc(Cl)ccc23)CC1,19,0,-9,19,23,.,.,.,.,.
CN1C(=O)/C(=C/c2ccc(C(F)(F)F)cc2)Sc2ccc(C(=O)N3CCN(c4ccccn4)CC3)cc21,5,14,-19,21,-4,0.7*,100,0,112,0
CCOCCCNC(=O)CCc1ccc(-n2cnc3cccnc32)cc1,11,1,14,9,4,0,.,.,.,.
Cc1ccc(NC(=O)C[n+]2cc(-c3ccc(C)cc3)n3c2CCC3)cc1,28,-13,13,-12,-2,0,107,0,98,0
COc1cc2c(cc1OC)C(=O)C(c1ccc3c(c1)OCO3)CC2 (centres undefined),0,12,-7,-11,4,.,.,.,.,.
Cc1cc(Cl)c(OCCCn2ccnc2)c(Br)c1,7,0,-10,-15,-12,16*,94,0,95,0
CCS(=O)(=O)Nc1ccc(C2=NN(C(=O)c3ccco3)C(c3cccs3)C2)cc1 (centres undefined),10,34,1,1,5,-1,.,.,.,.
O=C(Cc1cccc(C(F)(F)F)c1)OCN1C(=O)c2ccccc2C1=O,-3,11,-15,2,-1,1.3*,101,0,104,0
COc1ccccc1Nc1nc(-c2ccccc2O)nc2ccccc12,3,-60,15,-16,8,0,.,.,.,.
CCN(CCO)Cc1csc2ccccc12,15,-4,-11,-14,-5,0,.,.,.,.
CCOC(=O)C1OC2(CCCC2)OC1C(=O)OCC (centres undefined),1,9,3,-14,-4,.,.,.,.,.
Cc1nn(-c2cccc([N+](=O)[O-])c2)c(N)c1-c1ccccc1,-55,-68,-85,-117,-61,0,.,.,.,.
N#C/C(=C\c1ccncc1)c1nc2ccccc2[nH]1,-40,-37,-35,-22,0,.,.,.,.,.
O=C(CSc1nnc(-c2ccccc2)o1)N1CCN(c2ccccc2)CC1,13,12,5,1,4,0.8*,107,0,101,0
COc1cccc(CN(C)C(=O)c2cccc(S(=O)(=O)N3CCN(Cc4ccccc4)CC3)c2)c1OC,19,-1,9,-16,18,.,.,.,.,.
CCOC(=O)C1CCCN(C(=O)c2ccc(F)c(C)c2)CC1 (centres undefined),4,-5,2,10,-1,.,.,.,.,.
CC(COc1ccc(Cl)cc1)CN1CCC(C(O)(c2ccccc2)c2ccccc2)CC1 (centres undefined),.,10,.,.,3,.,.,.,.,.
COc1cc(/C=C2\SC(=S)N(C(C(=O)O)c3ccccc3)C2=O)ccc1O (centres undefined),5,-7,-22,-2,13,0,.,.,.,.
COc1cc(C(=O)N2CCN(c3cc(Cl)ccc3Cl)CC2)cc(OC)c1OC,6,-4,16,-17,-1,0.6*,101,0,91,0
O=C(C(Cl)Cl)N1CCN(Cc2ccccc2)CC1,1,0,37,-4,-1,16*,98,0,89,0
Cc1ccc2nc(/C(C#N)=C/c3ccc(O)c(O)c3)[nH]c2c1,-35,-12,-25,-29,-28,3.4*,118,0,141,1
SMILES,NCOA3 inh,NCOA2 inhibitor,NR5A2 inv ag,NCOA1 inh,NR2F2 inh,Efflux pump inh,Cmpd fluor yeast,Mdr1 pump inh,Cdr2 pump inh,CaCdr1 efflux inh
O=C1CC(c2ccccc2)=C(c2ccccc2)C1c1ccccc1 (centres undefined),-31,-31,1,-4,3,.,.,.,.,.
CCOc1ccc(/C=N/NC(=O)c2ccccc2O)cc1CN1CC2CC(C1)c1cccc(=O)n1C2 (centres undefined),-19,-12,-9,-6,-7,0.8*,85,0,104,0
O=c1c(-c2ccccc2)nc(-c2ccccc2)cn1O,-35,3,-43,-33,13,0,.,.,.,.
N#CCCN1CCN(C(=S)c2ccc(-c3ccc(Cl)c(Cl)c3)o2)CC1,-15,-39,-38,-60,-15,1.0*,104,0,90,0
N#Cc1cnc(NN)nc1,10,10,-36,-4,5,0.9*,107,0,106,0
CC(=O)/C=C1/C(=O)Nc2ccccc21,8,-20,12,7,9,0,.,.,.,.
NC1=NC[C@H](Cc2ccccc2)N1CCCCC1CCCCC1,6,2,2,-9,-14,1.1*,116,0,121,0
CCCc1nn2c(=O)cc(CSCC(=O)Nc3ccc(F)cc3)nc2s1,-13,-6,-12,15,-3,1.9*,100,0,100,0
O=[N+]([O-])c1cc(C(F)(F)F)ccc1NCCc1ccccn1,-13,-49,-42,-21,-19,0.9*,103,0,121,0
CCN(CC)c1ccc(/C=N/NC(=O)CNC(=O)C2COc3ccccc3O2)c(O)c1 (centres undefined),38,22,18,27,-17,-3,.,.,.,.
CCOC(=O)C1CCCN(C(=O)CCc2nc3sc4c(c3c(=O)[nH]2)CCCC4)C1 (centres undefined),3,-12,-5,-4,-4,0,.,.,.,.
CC(=O)c1c(C)[nH]c(C(=O)OCC(=O)Nc2cccc(S(=O)(=O)N(C)C)c2)c1C,24,12,17,9,-11,0,.,.,.,.
CC(=O)Nc1ccc(NC(=O)COc2ccc(-c3ccc(C#N)cc3)cc2)cc1,10,16,11,2,9,0,.,.,.,.
C[C@@H]1CC[C@]2(C(=O)O[C@@H]3O[C@H](CO)[C@@H](O)[C@H](O)[C@H]3O)CC[C@]3(C)C(=CCC4[C@@]5(C)C[C@@H](O)[C@H](O)[C@@](C)(C(=O)O[C@@H]6[C@H](O)C[C@@]7(C)C(CC[C@]8(C)C7CC=C7[C@H]9[C@](C(=O)O[C@@H]%10O[C@H](CO)[C@@H](O)[C@H](O)[C@H]%10O)(CC[C@@H](C)[C@@]9(C)O)CC[C@]78C)[C@@]6(CO)C(=O)O)C5CC[C@]43C)[C@@H]2[C@]1(C)O (some centres undefined),8,12,-2,-13,-10,0,.,.,.,.
